Assay outcomes from PubChem.
The sample as a whole holds a higher share of hits than the screen did.
IDE exosite inh – exo-site inhibitors of human IDE, primary screen, biochemical, fluorescence anisotropy, probe displacement | AID 1259349, 2017 | z-score at 20 µM | 17,000 tested, 6.3% active | purified IDE, FL-6b probe fluorescence polarization; active compounds read low | Insulin-degrading enzyme (Homo sapiens), P14735;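 active = z-score of -3 or lower, meaning strong loss of probe binding signal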;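 note: His-tagged human IDE residues 42-1019 made in E. coli with 30 nM FL-6b probe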
Numbers without * were called inactive; ! = not active in a repeat.

SMILES	IDE exosite inh
CN1C(=O)c2cc(NC(=O)c3ccc(F)c(F)c3)ccc2OC[C@H]2O[C@@H](CC(=O)Nc3ccc4c(c3)COC4)CC[C@@H]21	0.86
C/C=C/c1ccc([C@H]2[C@H](CO)N3C(=O)CN(Cc4ccc(C(=O)OC)cc4)C[C@@H]23)cc1	2
O=C(c1cccnc1)N1CC(=O)N2[C@H](CO)[C@H](c3ccc(/C=C/c4ccccc4)cc3)[C@@H]2C1	-10*
COCC#Cc1ccc([C@@H]2[C@H](CO)N3CCCCN(C(=O)NC4CCCC4)C[C@@H]23)cc1	-1.1
CC(=O)N1CC(=O)N2[C@H](CO)[C@@H](c3ccc(-c4ccc(C)cc4)cc3)[C@@H]2C1	-2.4
COc1ccc(-c2ccc([C@H]3[C@@H](CO)N4C(=O)CN(C(=O)C5CCOCC5)C[C@@H]34)cc2)cc1	0.45
Cc1ccc(-c2ccc([C@H]3[C@@H](CO)N4C(=O)CN(C(=O)Cc5ccccn5)C[C@@H]34)cc2)cc1	-1.3
O=C(C[C@H]1CC[C@H]2[C@@H](COC[C@H](O)CN2C(=O)Nc2cccc(F)c2)O1)NCCCN1CCOCC1	-0.079
OC[C@H]1[C@H](c2ccc(-c3ccccc3)cc2)[C@@H]2CN(Cc3cncnc3)CCCCN12	0.39
O=C(C1CCC1)N1CCCCN2[C@@H](CO)[C@@H](c3ccc(-c4ccncc4)cc3)[C@@H]2C1	0.014
N#C[C@H]1[C@@H](c2ccc(C3=CCCCC3)cc2)[C@@H](CO)N1C(=O)C1CCOCC1	2.1
COCC#Cc1ccc([C@H]2[C@H](CO)N3CCCCN(Cc4cncnc4)C[C@@H]23)cc1	3.8
CCCC#Cc1ccc([C@H]2[C@H](CO)N3CCCCN(C(=O)NC4CCCC4)C[C@@H]23)cc1	-8.2*
COc1ccccc1-c1ccc([C@@H]2[C@@H](CO)N3CCCCN(C(=O)NC4CCCC4)C[C@@H]23)cc1	-4.7*
O=C(Nc1ccccc1F)N1CCCCN2[C@H](C1)[C@@H](c1ccc(-c3cccnc3)cc1)[C@@H]2CO	-1.4
COc1ccc(-c2ccc([C@H]3[C@H](CO)N4C(=O)CN(C(=O)C5CC5)C[C@@H]34)cc2)cc1	-0.25
O=C(Cc1ccccn1)N1CC(=O)N2[C@@H](CO)[C@H](c3ccc(C#CC4CC4)cc3)[C@@H]2C1	3.3
Cc1cccc(-c2ccc([C@@H]3[C@H](CO)N4C(=O)CN(C(=O)c5cnccn5)C[C@@H]34)cc2)c1	-11*
COc1ccc(NC(=O)N2C[C@@H](O)COC[C@@H]3O[C@@H](CC(=O)N4CCCCC4)CC[C@H]32)cc1	1.7
CN(C)CC#Cc1ccc([C@@H]2[C@@H](CO)N3C(=O)CN(C(=O)c4cccc(F)c4)C[C@H]23)cc1	0.41
COc1ccc(-c2ccc([C@H]3[C@@H](CO)N4C(=O)CN(C(=O)c5ccccn5)C[C@@H]34)cc2)cc1	-1.3
N#C[C@H]1[C@H](c2ccc(-c3cccnc3)cc2)[C@H](CO)N1C(=O)C1CC1	0.034
Cc1cccc(S(=O)(=O)N2[C@@H]3CNC[C@H]2C3c2ccc(-c3ccccc3C)cc2)c1 (stereo not given in full)	-4*
CC(C)(O)C#Cc1cccc(-c2nc(C(=O)O)cc3c2[C@@H](CCO)N(S(=O)C(C)(C)C)C3)c1 (stereo not given in full)	-0.5
COc1ccccc1C#Cc1ccc([C@H]2[C@@H](CO)N3CCCCN(CCC(F)(F)F)C[C@@H]23)cc1	-6.9*
SMILES	IDE exosite inh
O=C1NCCOCc2cnnn2CC[C@H]1Cc1ccc(F)cc1	0.65
O=C(c1cnccn1)N1CC(=O)N2[C@H](C1)[C@@H](c1ccc(C#CCc3ccccc3)cc1)[C@@H]2CO	-2.9
COc1ccc(C#Cc2ccc([C@H]3[C@@H](CO)N4CCCCN(C(=O)Nc5ccccc5)C[C@@H]34)cc2)cc1	0.82
CCCC(=O)Nc1ccc2c(c1)C(=O)N(C)[C@H]1CC[C@@H](CC(=O)N3CCCCC3)O[C@H]1CO2	0.48
CC(C)c1cn(CC[C@H]2CC[C@@H](NS(=O)(=O)c3ccc(F)cc3)[C@H](CO)O2)nn1	0.21
COc1ccccc1NC(=O)N1CC(=O)N2[C@H](CO)[C@@H](c3ccc(C#Cc4ccccc4)cc3)[C@H]2C1	-1.8
COCCNC(=O)C[C@@H]1CC[C@@H]2[C@@H](COc3ccc(NS(=O)(=O)c4ccc(Cl)cc4)cc3C(=O)N2C)O1	-0.3
C[C@@H]1CCn2cc(nn2)COC[C@H](c2ccccc2)NC1=O	-0.21
CCCNC(=O)N1CC(=O)N2[C@H](CO)[C@H](c3ccc(-c4ccc(F)cc4)cc3)[C@H]2C1	0.88
CC(C)CC#Cc1ccc([C@H]2[C@H](CO)N3C(=O)CN(C(=O)Nc4ccc(F)cc4)C[C@@H]23)cc1	3.8
N#C[C@H]1[C@@H](c2ccc(-c3ccccc3F)cc2)[C@H](CO)N1C(=O)C1CCC1	-0.67
